Here are results for eight compounds from the supplement of paper PMC12494721.

Structures can show the parent of a compound that is named as a salt.

The test system of the assay is Ruminococcus gnavus DSM 108212. Description: growth (OD595) fold change vs plate DMSO controls (fold change (ratio)); higher = more growth. The note with it: 20 µM; incubation time: 27 h, anaerobic, 37 °C. The method, boiled down: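 Each value is the mean of 2 biological replicates, and fold changes above 1.5 were set to NA. The underlying readings were taken at 595 nm from shaken anaerobic mGAM cultures in 96-well plates after 27 h at 37 °C. They were blank-subtracted, corrected for compound background using 20 µM compound solutions in water, and converted to OD with a calibration factor of 5. Growth is the fold change relative to the median of the plate DMSO controls.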
With `Oc1ccc2c3c1O[C@H]1[C@@H](O)CC[C@@]4(O)[C@@H](C2)N(CC2CCC2)CC[C@]314` [Nalbuphine hydrochloride], the growth turned out to be 1.08.
The value for `CON(C)C(=O)Nc1ccc(Cl)c(Cl)c1` was 1.07; that for `C=CC(N)=O` [Acrylamide] was 0.973.
The figure for `Nc1ccncc1` [Dalfampridine] is 0.985.
Consider `CC(=O)O[C@H]1C[C@@H]2CC[C@@H]3[C@H](CC[C@@]4(C)[C@H]3C[C@H]([N+]3(C)CCCCC3)[C@@H]4OC(C)=O)[C@@]2(C)C[C@@H]1[N+]1(C)CCCCC1` [Pancuronium bromide], for which the growth came to 1.08.
Consider `CC(C)(C)C(O)(CCc1ccc(Cl)cc1)Cn1cncn1` (stereo not drawn), for which the growth was found to be 1.02.
In the case of `CCNC1(c2cccs2)CCCCC1=O` (stereo not drawn) [Tiletamine hydrochloride], the growth is 1.15.
The figure for `COc1ccc(OC)c(C(O)C(C)N)c1` (stereo not drawn) [Methoxamine hydrochloride] is 0.0622.
